# Assay outcomes as filed in PubChem BioAssay.
# SENP8 block-1 – blocks the human protease SENP8; Q96LD8; purified SENP8, Z-RLRGG-aminoluciferin cleavage, luminescence; inhibition, % at 10 µM; 1.2% of 330,000 active; in the data active = inhibition above about 50%
# PPC-1+TRAIL kill – kills PPC-1 cancer cells in the presence of TRAIL; PPC-1 cells + TRAIL, ATPLite viability luminescence; cell killing (% activity), % at 4 µM or 5 µM; 0.41% of 220,000 active; AID 1443;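 active = cell killing above 50% in the first pass at 4 µM, then a duplicate retest at 5 µM averaging 50% or more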;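 note: plate controls were cells with TRAIL plus DMSO for no effect and medium-only wells lacking cells for full effect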
# C8 TRAIL sens – caspase-8 TRAIL sensitization; NB7+C8 cells + TRAIL, ATPlite viability luminescence; AID 624354; inhibition (viability loss, TRAIL sensitization), % at 10 µM; 1% of 360,000 active;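 active = compounds causing at least 50% loss of cell viability in the single-dose screen, relative to plate controls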
# SENP7 block – SENP7 protease inhibition. inhibition, % at 5 µM. 1.5% of 330,000 active. AID 434973. recombinant SENP7, Z-RLRGG-aminoluciferin luminescence, 40 min;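 active = inhibition above about 50% at the single test dose, limit read from the data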;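 note: plate controls were DMSO with enzyme for no effect and no enzyme buffer wells for full effect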
# SENP8 block-2 – SENP8 (human) protease inhibition; inhibition, % at 20 µM; recombinant SENP8, Nedd8 substrate fluorescence; AID 602440; 0.64% of 360,000 active; in the data active = inhibition mostly above about 40%, no sharp cut-off; inactive = mostly below about 27%
# SENP6 block – blocks the human protease SENP6; Q9GZR1; Recombinant SENP6 catalytic domain, aminoluciferin luminescence; inhibition, % at 10 µM; 1.8% of 330,000 active;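 active = inhibition above about 50% at the single tested dose, limit read from the data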;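 note: plate controls were DMSO wells with enzyme for no effect and DMSO wells lacking enzyme for full effect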
# Target sequence (Q9GZR1 628-1112 limits assumed): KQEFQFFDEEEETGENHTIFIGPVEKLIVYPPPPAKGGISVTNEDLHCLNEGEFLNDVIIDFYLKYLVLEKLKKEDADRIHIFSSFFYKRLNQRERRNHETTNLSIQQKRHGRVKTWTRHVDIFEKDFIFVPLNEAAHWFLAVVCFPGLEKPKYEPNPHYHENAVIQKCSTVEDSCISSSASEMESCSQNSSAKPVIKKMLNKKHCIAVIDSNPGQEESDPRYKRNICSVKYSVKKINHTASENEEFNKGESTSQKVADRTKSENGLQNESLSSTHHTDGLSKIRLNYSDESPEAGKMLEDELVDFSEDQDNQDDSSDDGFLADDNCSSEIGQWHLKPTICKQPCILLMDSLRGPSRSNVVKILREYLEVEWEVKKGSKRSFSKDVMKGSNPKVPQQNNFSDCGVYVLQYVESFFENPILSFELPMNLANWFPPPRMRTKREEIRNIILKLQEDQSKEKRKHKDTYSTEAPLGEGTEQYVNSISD
# SENP8 confirm – confirmation of human SENP8 protease inhibitors | shares compounds with SENP7 block | Recombinant SENP8, Z-RLRGG-aminoluciferin luminescence, 60 min | inhibition, % at 12.5 µM | 40% of 6,200 active;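 active = mean inhibition across replicates above about 50%, limit read from the data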
# SENP6 confirm – human SENP6 inhibition, confirmed | shares compounds with SENP7 block | recombinant SENP6, Z-RLRGG-aminoluciferin luminescence | inhibition, % at 12.5 µM | 58% of 6,200 active | AID 488915
# SENP7 confirm – confirmation of human SENP7 protease inhibitors | inhibition, % at 12.5 µM | 69% of 6,200 active | recombinant SENP7, Z-RLRGG-aminoluciferin luminescence, 40 min | shares compounds with SENP7 block
# Casp3 select – inhibits human caspase-3 in SENP selectivity test; shares compounds with SENP7 block; purified caspase-3, Z-DEVD-aminoluciferin luminescence, 60 min; inhibition, % at 12.5 µM; 60% of 6,200 active;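 active = mean inhibition above about 50%, limit read from the data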;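 note: plate controls were enzyme with DMSO for no effect and wells without caspase-3 for full effect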
# SENP luc ctr – counter-screen for SENP inhibitors: luminescence interference. shares compounds with SENP7 block. Pre-incubated SENP8/Z-RLRGG-aminoluciferin, luciferase luminescence interference. inhibition, % at 12.5 µM. 39% of 6,200 active;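 active = mean inhibition above about 50% when retested at one dose, limit read from the data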;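 note: plate controls were DMSO wells with completed reaction for no effect and substrate without enzyme for full effect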
# Starred values were filed as active, the others as inactive; x = no result shown. Sampled rows, rich in hits. Any-hit rate of the full collection: about 3%.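 Rule for the calls, unless noted: active = mean inhibition above about 50% in the one-dose retest (limit read from the data); inactive = the rest.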
SMILES,SENP8 block-1,PPC-1+TRAIL kill,C8 TRAIL sens,SENP7 block,SENP8 block-2,SENP6 block,SENP8 confirm,SENP6 confirm,SENP7 confirm,Casp3 select,SENP luc ctr
O=C(NCc1ccccn1)c1cccc(NS(=O)(=O)c2ccc(Br)cc2)c1,-5.7,x,-2.0,1.8,0.1,-6.9,x,x,x,x,x
COC(=O)c1ccc(-c2nc(-c3ccc(Br)o3)no2)cc1,-5.1,17.1,7.4,51.8*,10.2,-0.1,-12.8,-6.9,18.0,15.6,1.7
CCc1ccc(Nc2nnc(SCC(=O)Nc3ccc(C(=O)O)cc3)s2)cc1,52.4*,41.6,58.9*,52.9*,20.7,5.7,-12.1,51.1*,45.9,60.4*,7.8
COc1cc(C(=O)NCCSc2ccc(F)cc2)cc(OC)c1OC,5.2,x,0.5,-0.2,16.1,5.3,x,x,x,x,x
Cc1c(C(=O)C(=O)NCc2cccs2)c2ccccc2n1C,-7.2,1.5,-5.8,4.7,26.4,-9.2,x,x,x,x,x
O=C(Nc1ccc(C(=O)Oc2ccccc2)c(O)c1)c1ccco1,73.0*,7.1,12.8,81.7*,-23.8,90.9*,79.8*,80.8*,95.6*,65.7*,31.5
Cc1ccc(C(=O)Nc2sc3c(c2C(=O)O)CCCCC3)o1,96.7*,33.5,26.9,91.3*,-422.9,-14.7,97.8*,100.0*,102.6*,98.4*,97.4*
CC(C)(C)C(=O)Nc1ccc(/C=C/C(=O)c2ccco2)cc1,-18.2,x,18.4,-16.9,-225.0,-4.2,x,x,x,x,x
COC(=O)c1ccccc1NC(=O)Nc1cccs1,-7.5,-11.1,-13.0,-7.1,-41.7,-4.6,x,x,x,x,x
Cc1ccc(-c2nc3cc(Cl)ccc3o2)cc1,75.3*,-12.4,31.4,89.9*,0.2,90.9*,7.2,16.6,35.1,12.9,5.9
COC(=O)[C@@H](NCc1cccc(CN([C@H](C(=O)OC)C(C)C)S(C)(=O)=O)c1)C(C)C,-11.4,x,0.0,-15.4,6.9,-1.1,x,x,x,x,x
O=C(NC1(O)C(=O)c2ccccc2C1=O)c1ccccc1,65.1*,10.2,-22.9,62.7*,99.1*,70.2*,75.4*,88.6*,81.2*,6.9,9.9
CC(=O)N(/N=C1\Sc2ccccc2C1=O)c1cccc(C)c1,93.6*,8.3,2.9,93.0*,-13.1,92.3*,-5.6,84.0*,57.5*,11.2,16.3
O=C(N1CCOCC1)N1CCN(c2nc(-c3ccccc3)cs2)CC1,-4.2,7.0,-16.0,-6.4,16.6,-8.9,x,x,x,x,x
Cc1cccn2cc(-c3ccccc3)nc12,53.1*,29.2,31.0,68.7*,-228.7,74.5*,10.7,70.8*,93.2*,84.6*,69.8*
CC(=O)c1c(C)[nH]c(C(=O)Nc2nc(-c3ccc(Cl)cc3)cs2)c1C,-8.7,21.6,13.0,-8.8,-113.0,-20.7,x,x,x,x,x
Clc1c(-c2ccccc2)nnn1-c1ccccc1,76.2*,8.7,21.0,76.9*,15.7,90.6*,74.5*,81.3*,95.6*,75.4*,75.9*
C=CCOc1c(Br)cc(/C=N/Nc2ccc(C(=O)O)cc2)cc1OCC,77.2*,12.5,-1.3,55.0*,-311.6,84.5*,87.7*,86.8*,94.2*,29.2,56.0*
COc1ccc(S(=O)(=O)N2CCOCC2)cc1NC(=O)COc1ccc(C(C)=O)cc1OC,-2.3,x,0.4,5.4,10.1,-12.9,x,x,x,x,x
O=C1C(Cc2ccccc2)Nc2ncnc(N3CCN(c4ccccc4)CC3)c2N1Cc1ccc(Cl)cc1 (stereo not drawn),0.6,x,-16.3,-0.8,-19.0,6.1,x,x,x,x,x
COc1ccc(C(=O)N/C(=C/c2cccs2)c2nc3ccccc3[nH]2)cc1OC,2.9,-10.9,-1.4,13.7,-399.7,-1.6,x,x,x,x,x
O=S(=O)(Nc1ccc(-c2nc3cccnc3s2)cc1)c1ccc(Cl)s1,33.8,0.5,-17.6,4.0,-411.5,58.1*,35.9,33.5,54.3*,27.9,22.8
